Holding throughout (assay): DAPPL (digital affinity profiling via proximity ligation, sequencing); 10 mM Tris-HCl pH 7.5, 50 mM NaCl, 1 mM DTT, 4% glycerol, room temperature, 30 min; GST-TFs on glutathione beads, 16-mer random dsDNA library, 0.1% formaldehyde crosslink after washing; high values mean tight binding
For experiment [1], the target named is T1, FEV (Homo sapiens, UniProt Q99581 1-238).
T1 sequence: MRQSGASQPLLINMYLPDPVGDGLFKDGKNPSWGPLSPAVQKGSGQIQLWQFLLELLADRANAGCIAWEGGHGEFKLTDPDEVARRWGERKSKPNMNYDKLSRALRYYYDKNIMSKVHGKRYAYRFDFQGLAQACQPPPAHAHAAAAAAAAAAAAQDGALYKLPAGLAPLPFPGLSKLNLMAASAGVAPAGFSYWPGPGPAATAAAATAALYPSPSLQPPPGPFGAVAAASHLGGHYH
Conditions: protein: recombinant; tags: N-terminal GST; dsDNA, one strand shown. In short, it runs like this: (§1)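 Binding signal is each hexamer's read frequency for a factor divided by its frequency in the tag-only sample. The factors were GST-fused human transcription factors from yeast, captured on glutathione beads, DNA-barcoded and pooled with that sample. Pools were incubated with 200 nmole of a random double-stranded 16-mer DNA library in Tris/NaCl/DTT/glycerol buffer at room temperature for 30 min, then washed, crosslinked with 0.1% formaldehyde, proximity-ligated with BsaI/T4 ligase (1 h, 37 °C), PCR-amplified and sequenced on an Illumina NextSeq500.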

In experiment [2] the target is ETV5 (Homo sapiens, UniProt P41161 1-510). Conditions: protein: recombinant; tags: N-terminal GST; dsDNA, one strand shown. The method, boiled down:
as §1

Experiment [3] has as its target HSF1 (Homo sapiens, UniProt Q00613 1-529). As to conditions: protein: recombinant; tags: N-terminal GST; chain copies: 3; dsDNA, one strand shown. In short, it runs like this:
as §1

In experiment [4] the target is T2, SPIC (Homo sapiens, UniProt Q8N5J4 1-248).
T2 sequence: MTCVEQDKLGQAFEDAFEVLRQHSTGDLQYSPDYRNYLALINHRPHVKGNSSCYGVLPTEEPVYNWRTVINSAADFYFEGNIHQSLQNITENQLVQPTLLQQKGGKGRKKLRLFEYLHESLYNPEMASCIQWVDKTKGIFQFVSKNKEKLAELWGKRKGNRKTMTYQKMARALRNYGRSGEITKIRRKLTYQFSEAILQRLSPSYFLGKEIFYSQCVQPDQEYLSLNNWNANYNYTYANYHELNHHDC
Conditions: protein: recombinant; tags: N-terminal GST; dsDNA, one strand shown. In short, it runs like this: as §1

For experiment [5], the target named is ELF4 (Homo sapiens, UniProt Q99607 1-663). As to conditions: protein: recombinant; tags: N-terminal GST; dsDNA, one strand shown. In short, it runs like this:
as §1

The target in experiment [6] is T3, ELK4 (Homo sapiens, UniProt P28324-2 1-405).
T3 sequence: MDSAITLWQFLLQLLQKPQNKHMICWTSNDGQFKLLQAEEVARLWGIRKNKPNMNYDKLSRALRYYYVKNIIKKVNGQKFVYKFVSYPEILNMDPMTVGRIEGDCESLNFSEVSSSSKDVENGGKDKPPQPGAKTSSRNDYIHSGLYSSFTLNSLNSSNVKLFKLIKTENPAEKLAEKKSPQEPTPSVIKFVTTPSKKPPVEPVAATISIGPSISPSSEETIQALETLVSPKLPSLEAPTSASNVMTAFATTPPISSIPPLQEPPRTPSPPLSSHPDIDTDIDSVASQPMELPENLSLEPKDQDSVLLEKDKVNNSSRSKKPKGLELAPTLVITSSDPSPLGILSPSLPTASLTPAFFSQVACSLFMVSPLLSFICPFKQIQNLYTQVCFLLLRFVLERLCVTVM
As to conditions: protein: recombinant; tags: N-terminal GST; dsDNA, one strand shown. In short, it runs like this:
as §1

Experiment [7] has as its target T4, ETV2 (Homo sapiens, UniProt O00321 1-342).
T4 sequence: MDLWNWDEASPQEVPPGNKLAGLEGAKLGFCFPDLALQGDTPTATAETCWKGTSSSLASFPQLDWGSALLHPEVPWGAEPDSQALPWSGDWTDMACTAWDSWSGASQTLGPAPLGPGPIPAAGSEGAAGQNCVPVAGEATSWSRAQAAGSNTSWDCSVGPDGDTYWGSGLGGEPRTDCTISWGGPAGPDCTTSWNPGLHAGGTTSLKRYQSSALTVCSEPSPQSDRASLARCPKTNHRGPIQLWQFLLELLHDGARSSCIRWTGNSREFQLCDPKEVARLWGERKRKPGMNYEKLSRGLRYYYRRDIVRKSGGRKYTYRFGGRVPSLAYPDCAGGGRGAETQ
As to conditions: protein: recombinant; tags: N-terminal GST; dsDNA, one strand shown. The method, boiled down:
as §1

The target in experiment [8] is T5, ELF3 (Homo sapiens, UniProt P78545 1-371).
T5 sequence: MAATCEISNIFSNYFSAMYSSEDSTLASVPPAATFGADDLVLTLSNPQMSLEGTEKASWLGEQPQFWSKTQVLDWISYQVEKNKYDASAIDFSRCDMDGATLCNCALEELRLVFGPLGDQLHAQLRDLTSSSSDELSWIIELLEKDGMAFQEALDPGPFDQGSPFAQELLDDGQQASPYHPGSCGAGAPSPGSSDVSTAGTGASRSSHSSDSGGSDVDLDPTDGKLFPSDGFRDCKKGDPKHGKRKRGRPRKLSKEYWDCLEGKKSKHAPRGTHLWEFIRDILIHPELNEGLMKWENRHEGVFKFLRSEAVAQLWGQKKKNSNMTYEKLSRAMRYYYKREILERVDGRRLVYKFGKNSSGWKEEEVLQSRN
As to conditions: protein: recombinant; tags: N-terminal GST; dsDNA, one strand shown. The method, boiled down: as §1

Experiment [9] concerns the target CRX (Homo sapiens, UniProt O43186 1-299). As to conditions: protein: recombinant; tags: N-terminal GST; dsDNA, one strand shown. In short, it runs like this: as §1
The target in experiment [10] is ETV1 (Homo sapiens, UniProt P50549 1-477). As to conditions: protein: recombinant; tags: N-terminal GST; dsDNA, one strand shown. The method, boiled down:
as §1

The target in experiment [11] is T6, ERF (Homo sapiens, UniProt P50548 1-548).
T6 sequence: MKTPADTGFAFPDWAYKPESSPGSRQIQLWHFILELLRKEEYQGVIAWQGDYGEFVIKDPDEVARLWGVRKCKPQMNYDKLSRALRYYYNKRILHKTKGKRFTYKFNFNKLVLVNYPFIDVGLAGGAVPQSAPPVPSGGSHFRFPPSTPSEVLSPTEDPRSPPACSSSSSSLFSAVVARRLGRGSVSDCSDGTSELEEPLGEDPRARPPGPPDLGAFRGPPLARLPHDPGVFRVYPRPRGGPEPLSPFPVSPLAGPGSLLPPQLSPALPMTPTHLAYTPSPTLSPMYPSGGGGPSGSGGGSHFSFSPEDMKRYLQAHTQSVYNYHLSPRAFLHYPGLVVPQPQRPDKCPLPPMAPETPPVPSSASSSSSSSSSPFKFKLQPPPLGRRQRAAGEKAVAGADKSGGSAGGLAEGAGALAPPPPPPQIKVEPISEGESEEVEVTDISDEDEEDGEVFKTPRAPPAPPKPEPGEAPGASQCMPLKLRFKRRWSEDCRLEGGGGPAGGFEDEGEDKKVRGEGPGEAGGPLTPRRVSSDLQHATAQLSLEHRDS
Conditions: protein: recombinant; tags: N-terminal GST; dsDNA, one strand shown. In short, it runs like this: as §1

Experiment [12] addresses T7, ETV3L (Homo sapiens, UniProt Q6ZN32 1-361).
T7 sequence: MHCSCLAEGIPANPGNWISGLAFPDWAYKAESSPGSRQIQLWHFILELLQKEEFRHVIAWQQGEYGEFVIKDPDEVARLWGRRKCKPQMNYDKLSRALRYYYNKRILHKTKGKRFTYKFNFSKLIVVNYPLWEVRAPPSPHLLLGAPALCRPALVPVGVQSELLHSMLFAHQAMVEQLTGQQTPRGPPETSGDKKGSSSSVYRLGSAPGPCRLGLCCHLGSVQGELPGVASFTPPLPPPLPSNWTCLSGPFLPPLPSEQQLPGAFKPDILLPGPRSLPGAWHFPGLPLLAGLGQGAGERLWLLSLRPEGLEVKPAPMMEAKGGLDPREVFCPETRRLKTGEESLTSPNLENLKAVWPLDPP
As to conditions: protein: recombinant; tags: N-terminal GST; dsDNA, one strand shown. In short, it runs like this:
as §1

For experiment [13], the target named is T8, ETS2 (Homo sapiens, UniProt P15036 1-469).
T8 sequence: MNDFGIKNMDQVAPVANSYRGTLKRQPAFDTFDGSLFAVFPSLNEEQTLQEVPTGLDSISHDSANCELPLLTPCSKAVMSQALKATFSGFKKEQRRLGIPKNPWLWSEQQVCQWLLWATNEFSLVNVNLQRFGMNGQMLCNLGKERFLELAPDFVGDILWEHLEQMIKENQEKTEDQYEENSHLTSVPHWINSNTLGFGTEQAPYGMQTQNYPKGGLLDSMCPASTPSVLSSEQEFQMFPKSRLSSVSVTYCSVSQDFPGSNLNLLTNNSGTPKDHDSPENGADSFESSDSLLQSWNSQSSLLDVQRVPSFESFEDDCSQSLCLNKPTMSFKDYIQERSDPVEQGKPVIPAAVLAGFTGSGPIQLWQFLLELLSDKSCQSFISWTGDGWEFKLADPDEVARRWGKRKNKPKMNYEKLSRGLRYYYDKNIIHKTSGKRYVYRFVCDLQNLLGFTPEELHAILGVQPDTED
Conditions: protein: recombinant; tags: N-terminal GST; dsDNA, one strand shown. In short, it runs like this:
as §1

For experiment [14], the target named is T9, SPDEF (Homo sapiens, UniProt O95238 1-335).
T9 sequence: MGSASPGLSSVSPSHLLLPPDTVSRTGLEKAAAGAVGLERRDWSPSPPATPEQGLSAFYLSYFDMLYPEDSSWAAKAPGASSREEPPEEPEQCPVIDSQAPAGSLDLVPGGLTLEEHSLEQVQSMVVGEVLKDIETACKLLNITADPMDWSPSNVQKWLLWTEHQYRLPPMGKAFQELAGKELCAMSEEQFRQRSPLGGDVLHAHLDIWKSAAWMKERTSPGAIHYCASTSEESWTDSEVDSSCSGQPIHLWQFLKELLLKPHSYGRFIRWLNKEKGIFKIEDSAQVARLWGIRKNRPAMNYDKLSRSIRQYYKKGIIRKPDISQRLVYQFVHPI
As to conditions: protein: recombinant; tags: N-terminal GST; dsDNA, one strand shown. The method, boiled down:
as §1

Experiment [15] addresses T10, ETV7 (Homo sapiens, UniProt Q9Y603 1-341).
T10 sequence: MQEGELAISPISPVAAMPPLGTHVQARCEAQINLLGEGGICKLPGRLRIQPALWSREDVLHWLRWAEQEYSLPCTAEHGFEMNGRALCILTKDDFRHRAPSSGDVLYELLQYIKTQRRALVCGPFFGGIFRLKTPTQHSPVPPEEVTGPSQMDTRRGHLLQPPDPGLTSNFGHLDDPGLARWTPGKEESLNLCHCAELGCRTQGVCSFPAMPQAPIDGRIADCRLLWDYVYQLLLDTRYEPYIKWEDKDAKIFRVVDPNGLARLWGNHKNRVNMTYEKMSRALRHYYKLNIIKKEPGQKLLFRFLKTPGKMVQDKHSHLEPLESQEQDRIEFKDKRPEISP
Conditions: protein: recombinant; tags: N-terminal GST; dsDNA, one strand shown. The method, boiled down: as §1

Experiment [16] addresses T11, ELF5 (Homo sapiens, UniProt Q9UKW6-2 1-255).
T11 sequence: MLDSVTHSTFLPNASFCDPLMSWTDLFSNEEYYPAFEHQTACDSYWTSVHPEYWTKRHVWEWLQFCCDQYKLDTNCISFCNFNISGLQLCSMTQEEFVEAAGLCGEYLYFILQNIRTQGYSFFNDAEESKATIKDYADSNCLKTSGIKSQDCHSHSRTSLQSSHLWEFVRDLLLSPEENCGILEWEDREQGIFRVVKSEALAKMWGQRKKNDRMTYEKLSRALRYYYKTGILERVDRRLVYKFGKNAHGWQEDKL
As to conditions: protein: recombinant; tags: N-terminal GST; dsDNA, one strand shown. The method, boiled down:
as §1

In experiment [17] the target is T12, ETV3 (Homo sapiens, UniProt P41162-2 1-143).
T12 sequence: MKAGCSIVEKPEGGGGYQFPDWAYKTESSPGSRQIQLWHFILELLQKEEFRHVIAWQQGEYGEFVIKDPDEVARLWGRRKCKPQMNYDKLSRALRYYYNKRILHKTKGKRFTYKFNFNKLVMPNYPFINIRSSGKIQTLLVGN
As to conditions: protein: recombinant; tags: N-terminal GST; dsDNA, one strand shown. The method, boiled down:
as §1

The target in experiment [18] is ETV6 (Homo sapiens, UniProt P41212 1-452). Conditions: protein: recombinant; tags: N-terminal GST; dsDNA, one strand shown. The method, boiled down: as §1
Sequence of ETV6 (P41212 whole entry): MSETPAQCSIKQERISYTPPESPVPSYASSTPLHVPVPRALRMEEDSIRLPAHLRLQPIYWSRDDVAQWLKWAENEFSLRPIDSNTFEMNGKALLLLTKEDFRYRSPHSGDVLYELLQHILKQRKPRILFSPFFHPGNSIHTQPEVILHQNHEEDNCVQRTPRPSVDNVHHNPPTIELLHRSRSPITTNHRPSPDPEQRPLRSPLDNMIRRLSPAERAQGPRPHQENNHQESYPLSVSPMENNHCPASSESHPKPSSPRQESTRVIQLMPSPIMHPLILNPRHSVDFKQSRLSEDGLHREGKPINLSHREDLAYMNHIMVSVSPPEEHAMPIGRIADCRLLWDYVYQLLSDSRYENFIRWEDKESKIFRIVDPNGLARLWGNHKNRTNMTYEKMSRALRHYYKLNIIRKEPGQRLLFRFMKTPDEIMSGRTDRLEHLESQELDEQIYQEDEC

Sequence of ELF4 (Q99607 whole entry): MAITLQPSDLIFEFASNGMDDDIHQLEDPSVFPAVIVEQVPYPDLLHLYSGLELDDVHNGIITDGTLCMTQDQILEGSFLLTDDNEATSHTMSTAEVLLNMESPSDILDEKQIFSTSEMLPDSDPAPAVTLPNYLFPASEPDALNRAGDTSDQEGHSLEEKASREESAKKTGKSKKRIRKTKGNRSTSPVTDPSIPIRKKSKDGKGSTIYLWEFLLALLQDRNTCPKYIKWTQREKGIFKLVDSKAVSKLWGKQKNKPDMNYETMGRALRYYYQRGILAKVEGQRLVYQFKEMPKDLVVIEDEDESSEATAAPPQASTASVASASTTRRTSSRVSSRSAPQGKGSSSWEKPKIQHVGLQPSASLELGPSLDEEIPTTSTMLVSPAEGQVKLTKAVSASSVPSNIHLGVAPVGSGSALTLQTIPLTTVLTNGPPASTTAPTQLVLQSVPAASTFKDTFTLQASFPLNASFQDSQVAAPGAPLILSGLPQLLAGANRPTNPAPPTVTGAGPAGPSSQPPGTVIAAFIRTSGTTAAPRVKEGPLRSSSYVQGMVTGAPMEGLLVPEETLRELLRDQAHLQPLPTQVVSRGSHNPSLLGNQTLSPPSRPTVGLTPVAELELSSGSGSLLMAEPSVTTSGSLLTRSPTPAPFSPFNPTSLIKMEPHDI
Sequence of ETV5 (P41161 whole entry): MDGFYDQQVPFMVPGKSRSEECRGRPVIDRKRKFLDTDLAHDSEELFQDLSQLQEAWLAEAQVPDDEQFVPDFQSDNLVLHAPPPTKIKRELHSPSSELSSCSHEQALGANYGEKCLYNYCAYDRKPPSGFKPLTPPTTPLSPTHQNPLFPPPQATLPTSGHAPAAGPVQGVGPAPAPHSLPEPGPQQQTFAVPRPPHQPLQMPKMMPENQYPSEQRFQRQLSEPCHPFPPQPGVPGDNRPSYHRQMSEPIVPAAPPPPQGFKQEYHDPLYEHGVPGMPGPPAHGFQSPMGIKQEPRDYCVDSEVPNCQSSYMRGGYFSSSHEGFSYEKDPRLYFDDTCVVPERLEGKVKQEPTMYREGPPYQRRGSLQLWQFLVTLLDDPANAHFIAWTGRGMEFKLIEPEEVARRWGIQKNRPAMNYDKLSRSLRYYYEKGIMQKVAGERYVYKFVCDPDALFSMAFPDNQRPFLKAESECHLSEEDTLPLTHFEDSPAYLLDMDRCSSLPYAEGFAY
Sequence of HSF1 (Q00613 whole entry): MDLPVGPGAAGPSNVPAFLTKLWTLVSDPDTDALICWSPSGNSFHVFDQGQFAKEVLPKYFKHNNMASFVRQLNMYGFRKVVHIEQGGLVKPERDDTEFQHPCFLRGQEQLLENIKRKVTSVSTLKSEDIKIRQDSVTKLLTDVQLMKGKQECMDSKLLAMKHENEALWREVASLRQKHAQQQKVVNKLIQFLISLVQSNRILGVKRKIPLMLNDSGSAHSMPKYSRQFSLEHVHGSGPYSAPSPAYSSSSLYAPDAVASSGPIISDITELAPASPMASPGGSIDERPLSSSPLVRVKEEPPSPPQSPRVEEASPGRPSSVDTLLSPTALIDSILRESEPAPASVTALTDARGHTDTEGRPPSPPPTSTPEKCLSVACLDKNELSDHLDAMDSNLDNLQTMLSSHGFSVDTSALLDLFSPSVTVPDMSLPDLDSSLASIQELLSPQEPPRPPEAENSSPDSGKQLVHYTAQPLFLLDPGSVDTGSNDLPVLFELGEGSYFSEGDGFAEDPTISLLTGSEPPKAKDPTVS
Sequence of ETV1 (P50549 whole entry): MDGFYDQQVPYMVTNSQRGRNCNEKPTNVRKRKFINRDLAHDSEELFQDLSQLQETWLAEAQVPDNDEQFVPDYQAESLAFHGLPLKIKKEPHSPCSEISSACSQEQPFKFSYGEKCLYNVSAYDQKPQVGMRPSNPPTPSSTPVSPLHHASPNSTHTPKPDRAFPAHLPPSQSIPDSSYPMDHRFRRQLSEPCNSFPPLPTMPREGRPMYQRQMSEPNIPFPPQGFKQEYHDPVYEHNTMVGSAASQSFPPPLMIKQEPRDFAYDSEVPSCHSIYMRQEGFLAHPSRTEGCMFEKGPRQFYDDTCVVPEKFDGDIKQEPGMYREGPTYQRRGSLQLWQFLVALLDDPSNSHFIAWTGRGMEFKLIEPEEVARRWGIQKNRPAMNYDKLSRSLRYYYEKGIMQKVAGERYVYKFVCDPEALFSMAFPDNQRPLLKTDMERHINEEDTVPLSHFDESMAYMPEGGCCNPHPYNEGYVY
Sequence of CRX (O43186 whole entry): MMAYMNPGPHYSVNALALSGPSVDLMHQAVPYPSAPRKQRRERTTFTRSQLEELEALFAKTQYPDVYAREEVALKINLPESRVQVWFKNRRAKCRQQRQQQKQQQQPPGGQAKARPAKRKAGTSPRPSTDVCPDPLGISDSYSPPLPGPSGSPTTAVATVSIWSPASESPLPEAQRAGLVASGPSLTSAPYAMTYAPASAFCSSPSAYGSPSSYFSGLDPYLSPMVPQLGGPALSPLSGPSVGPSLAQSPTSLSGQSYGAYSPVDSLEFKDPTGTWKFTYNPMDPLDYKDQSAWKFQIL

For the sequence CTGTTA, the binding signal in [1] was 1.25 fold enrichment (6-mer frequency, TF over GST control); in experiment [2], 1.2 fold enrichment (6-mer frequency, TF over GST control); in experiment [3], 1.16 fold enrichment (6-mer frequency, TF over GST control); in experiment [4], 1.28 fold enrichment (6-mer frequency, TF over GST control); in experiment [5], 1.37 fold enrichment (6-mer frequency, TF over GST control); in [6], 1.4 fold enrichment (6-mer frequency, TF over GST control). Moreover, the binding signal in [7] was 1.35 fold enrichment (6-mer frequency, TF over GST control); in experiment [8] it was 1.32 fold enrichment (6-mer frequency, TF over GST control); in [9] it was 1.16 fold enrichment (6-mer frequency, TF over GST control); in experiment [10] it was 1.23 fold enrichment (6-mer frequency, TF over GST control); in experiment [11] it was 1.28 fold enrichment (6-mer frequency, TF over GST control); in experiment [12], 1.23 fold enrichment (6-mer frequency, TF over GST control). For the same sequence, the binding signal in experiment [13] is 1.26 fold enrichment (6-mer frequency, TF over GST control); in [14], 1.32 fold enrichment (6-mer frequency, TF over GST control); in experiment [15] it was 1.12 fold enrichment (6-mer frequency, TF over GST control); in experiment [16], 1.37 fold enrichment (6-mer frequency, TF over GST control); in [17], 1.31 fold enrichment (6-mer frequency, TF over GST control); in experiment [18], 1.26 fold enrichment (6-mer frequency, TF over GST control).

For the origin of these results see PMC7862700, “An all-to-all approach to the identification of sequence-specific readers for epigenetic DNA modifications on cytosine”.
